Bioassay records deposited in PubChem by National Center for Advancing Translational Sciences (NCATS).
A selection: hits, their analogues and other compounds. The true share with any hit is near 4.2%.
TsaE inh: displaces an ADP probe from E. coli YjeE (TsaE). P0AF67. purified YjeE enzyme, qHTS inhibition assay. Potency, µM. actives 0.05% (n = 71,000). AID 605
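Purified YjeE (10 uM) with BODIPY Texas Red-labeled ADP probe (2 uM); compounds pin-transferred, 15 min at room temperature. Binding inhibition read as decreased fluorescence polarization; ADP titration as control.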
ERK AVP inh: blocks ERK signaling stimulated by vasopressin | HEK293-V1b, vasopressin-stimulated pERK AlphaScreen | Potency, µM (top dose mostly 57.5 µM), inactives show at the highest dose activity, negative = inhibition, actives largely listed as inhibitors | actives 0.99% (n = 72,000); also: potency is read from the fitted curve at half-maximal effect; % is scaled to controls: 0 for no effect and ±100 for the full control effect; nearly all actives have a fitted effect of over 55% in size
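Overnight-seeded V1b-HEK293 cells in 1% FBS got compound, then vasopressin (25 nM final, 5 min, 37C), then lysis buffer. AlphaScreen detection of phospho-ERK; activity normalized to basal and full-stimulation controls.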
Hsp90 Hop PPI: changes Hsp90-Hop TPR2A binding signal, up or down; AlphaScreen TPR2A-His6 binding biotin-Hsp90 C-terminal peptide; Potency, µM (highest dose often 57 µM), for inactives: top-dose activity change, negative = inhibition; actives 0.44% (n = 71,000); AID 595; active = well fitted curve in either direction with a large enough effect; inconclusive = small, poorly fitted or top-dose-only effect, or another doubt; also: potency is read from the fitted curve at half-maximal effect; % is scaled to controls: 0 for no effect and ±100 for the full control effect
Pol III holo inh: blocks replication by bacterial DNA polymerase III holoenzyme | reconstituted DNA polymerase III holoenzyme replication, biochemical | Potency, µM (top dose mostly 57.1 µM), without a hit: top-dose activity change, negative = inhibition | actives 0.25% (n = 71,000) | AID 603; also: potency is read from the fitted curve at half-maximal effect; % is scaled to controls: 0 for no effect and ±100 for the full control effect
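Reconstituted *E. coli* holoenzyme (0.35 nM Pol III, 1 nM beta, 154 nM SSB, 2 nM primase) was preincubated with compound for 15 min at RT. Synthesis on 1.4 nM ssM13Gori ran 35 min, then was stopped with PicoGreen/EDTA and read as dsDNA fluorescence.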
Tau filament bind: tau filament binding. P10636. recombinant tau filaments, thioflavin S fluorescence, 15 h; filaments grown with octadecylsulfate alongside compound. Potency, µM (highest dose often 57.1 µM), for the others: top-dose activity change, negative = inhibition. actives 2% (n = 71,000). AID 596;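 also: potency is read from the fitted curve at half-maximal effect; % is scaled to controls: 0 for no effect and ±100 for the full control effect; actives lower thioflavin S fluorescence by blocking filaments or displacing dye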
Target sequence (P10636 whole entry, looked up): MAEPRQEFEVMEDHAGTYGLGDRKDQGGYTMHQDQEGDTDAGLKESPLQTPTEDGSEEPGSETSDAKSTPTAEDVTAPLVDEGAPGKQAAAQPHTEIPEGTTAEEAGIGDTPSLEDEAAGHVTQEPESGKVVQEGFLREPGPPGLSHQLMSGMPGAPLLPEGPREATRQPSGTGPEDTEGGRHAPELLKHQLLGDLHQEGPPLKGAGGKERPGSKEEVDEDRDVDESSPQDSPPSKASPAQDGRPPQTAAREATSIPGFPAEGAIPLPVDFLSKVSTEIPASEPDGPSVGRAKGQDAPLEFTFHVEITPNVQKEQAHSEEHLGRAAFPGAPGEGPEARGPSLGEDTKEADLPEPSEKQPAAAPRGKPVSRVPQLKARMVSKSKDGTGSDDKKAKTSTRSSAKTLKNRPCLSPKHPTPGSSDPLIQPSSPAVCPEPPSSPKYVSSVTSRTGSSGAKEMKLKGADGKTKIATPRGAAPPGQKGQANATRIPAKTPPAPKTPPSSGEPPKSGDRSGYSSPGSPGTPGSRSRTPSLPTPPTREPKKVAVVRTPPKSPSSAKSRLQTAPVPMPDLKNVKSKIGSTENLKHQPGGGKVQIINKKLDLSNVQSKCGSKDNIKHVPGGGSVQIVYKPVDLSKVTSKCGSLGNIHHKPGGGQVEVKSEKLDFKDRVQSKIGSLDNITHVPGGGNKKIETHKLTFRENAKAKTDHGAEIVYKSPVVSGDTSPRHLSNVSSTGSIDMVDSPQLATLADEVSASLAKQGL
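Tau 2 uM in ThS buffer dispensed; compound added; 60 uM ODS added (finals 1 uM tau, 30 uM ODS); 15 h 37 C; fluor ex450/em510.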
ALOX15 inhib: inhibitors of human 15-lipoxygenase (ALOX15); AID 887; purified 15hLO-1, xylenol orange hydroperoxide absorbance; actives 1.4% (n = 74,000); Potency, µM (series often up to 57.1 µM), inactives show at the top dose activity change, negative = inhibition, most hits filed as inhibitors; P16050; also: potency is read from the fitted curve at half-maximal effect; % is scaled to controls: 0 for no effect and ±100 for the full control effect; nearly all actives have a fitted effect of over 55% in size
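Hydroperoxide formed from arachidonic acid (50 uM) by purified human 15hLO-1 (40 nM) oxidizes ferrous iron, and the ferric-xylenol orange complex is read at 573 versus 405 nm. Compounds were preincubated 15 min; reaction ran 6 min at room temperature.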
* = called active by the depositor; i = inactive; ? = inconclusive; . = not tested or not shown; ! = not active in a repeat; [ ] = dose if it differs, or a comment. Unless noted, calls follow the shape of the dose curve; as a rule, active = well fitted curve in the direction sought with a large enough effect; inconclusive = small, poorly fitted or top-dose-only effect, or another doubt; inactive = no such curve, though single readings can be large; an effect the other way counts as inactive or inconclusive.

SMILES	TsaE inh	ERK AVP inh	Hsp90 Hop PPI	Pol III holo inh	Tau filament bind	ALOX15 inhib
COC(c1ccccc1)C(C)C(OC)C(C)C(OC)C(C)C(C)=O (stereo not drawn)	.	14.6%[11.5 µM]	.	.	.	5.4%[11.4 µM]
CC1CCC2C(=O)N3C(CCC(C)[C@@H]3c3ccc(-c4ccco4)cc3)C(=O)N2C1c1cccc(N2CCCC2=O)c1 (stereo partly drawn)	.	22.3%[11.5 µM]	.	.	.	5.01µM*
COc1ccc(OC)c(Nc2cc(-c3ccccc3)nc(N)n2)c1	i	10µM*	-14.2%	-0.6%	15.8µM*	?
Oc1c(CN2CCN(c3ccccn3)CC2)cc(Cl)c2cccnc12	i	31.6µM*	7.94µM*	-4.7%	-23.5%	-56.4%
CC(C)(C)CC(C)(C)c1cc(O)c(O)c(CN2CCCCC2)c1	i	-18.1%[11.5 µM]	-7.3%[11 µM]	-11.2%[11.4 µM]	?	0.398µM*
O=C(CCN1CCCCCC1)Nc1cccc(Cl)c1	i	-27.4%	-2.3%	2.7%	-20.8%	10.8%
CCCCCCCC/C=C\CCCCCCCC(=O)N(CCO)CCO	i	-6.7%	4.8%	-2.2%	78.0%	1.26µM*
CCOCC(=O)Nc1nc2ccc(OC)cc2s1	i	-11.7%	-3.6%	-2.5%	-2.1%	-1.8%
O=C(c1cnn2c(C(F)(F)F)cc(-c3ccccc3)nc12)N1CCOCC1	i	-2.8%	-3.1%	-0.7%	-6.4%	-2.0%
O=C(NCC(=O)N(c1ccc2c(c1)OCO2)C(C(=O)NC1CCCC1)c1cccs1)c1ccco1 (stereo not drawn)	i	16.5%	-1.8%	-1.7%	40.4%	-6.0%
CC(C)[C@@H](CC(=O)N[C@@H]1CCNC[C@H]1C(=O)N[C@H](CC(=O)N[C@@H](CCC(=O)O)CC(=O)O)Cc1c[nH]c2ccccc12)NC(=O)C[C@H](Cc1c[nH]c2ccccc12)NC(=O)[C@@H]1CCCC[C@H]1N	i	.	-11.5%	-4.1%	-5.2%	.
CC(C)CNc1nc2ncnc(N)c2[nH]1	i	-13.9%[11.5 µM]	0.2%[11 µM]	3.4%[11.4 µM]	-3.6%[11.4 µM]	-1.0%[11.4 µM]
COc1ccc(CC(=O)Nc2ccc3c(c2)OCO3)cc1S(=O)(=O)N1CCOCC1	i	7.1%	0.3%	-2.9%	0.8%	-3.2%
O=C(Nc1ccc2nc(-c3ccco3)[nH]c2c1)c1ccco1	i	?	0.5%	-10.1%	2.5%	-2.2%
C=CCNc1ncnc2c1[nH]c1ccc(C)cc12	i	31.6µM*	-0.1%	-7.3%	73.7%	8.6%
CC(=O)Nc1nc(C)c(-c2csc(Nc3ccc(O)cc3)n2)s1	i	-4.9%	-19.7%	-2.5%	?	12.6µM*
COc1ccccc1OCc1nnc(SCC(=O)c2cc(Cl)ccc2OC)o1	i	31.6µM*	9.9%	4.4%	136.5%	5.2%
CCN=C(Nc1ccc2c(c1)OCO2)SC1CC(=O)N(c2ccccc2F)C1=O (stereo not drawn)	i	-9.1%	-0.1%	-3.8%	167.7%	-10.0%
CC(CCC(=O)O)(c1ccc(O)cc1)c1ccc(O)cc1	i	25.7%	?	-7.1%[11.4 µM]	4.6%[11.4 µM]	3.3%
NNc1nncc2ccccc12	i	-13.0%	12.6µM*!	-5.2%[25.6 µM]	-17.6%[25.6 µM]	-8.3%
CCCNC(=O)c1cc(-c2ccco2)on1	i	7.0%	-5.6%	1.7%	1.6%	-1.3%
Cc1nn(CC(=O)Nc2ccc(C(=O)N3CCCCC3)cc2)c(=O)c2ccccc12	i	-1.9%	-0.9%	-0.3%	6.1%	4.0%
CCOC(=O)C1CCCN(CC(O)COc2ccc(OC)cc2C(C)(C)C)C1 (stereo not drawn)	i	-2.5%	-1.2%	-6.1%	-22.1%	-22.8%
CCC(c1nnnn1Cc1ccco1)N(CCc1ccccc1)Cc1cc2cc(C)ccc2[nH]c1=O (stereo not drawn)	i	3.5%	-6.2%	-4.0%	34.6%	15.8µM*
CC(C)[C@@H](CC(=O)N[C@@H]1CCNC[C@H]1C(=O)N[C@H](CC(=O)N[C@@H](CCC(=O)O)CC(=O)O)Cc1ccccc1)NC(=O)C[C@H](Cc1c[nH]c2ccccc12)NC(=O)[C@@H]1CCCC[C@H]1N	?	.	31.6µM*	-0.3%	-25.2%	.
SMILES	TsaE inh	ERK AVP inh	Hsp90 Hop PPI	Pol III holo inh	Tau filament bind	ALOX15 inhib
Oc1ccc(CNc2ccccc2F)c2cccnc12	i	-4.8%	5.01µM*	-2.6%	-4.9%	14.2%
CN(C)c1ccc(N/C=C/C(=O)c2ccccc2)cc1	i	?	?	-3.5%	15.8µM*	?
COc1ccc(-c2nc3cnc(N4CCNCC4)nc3n(-c3ccccc3)c2=O)cc1	i	52.1%	24.1%	-6.9%	114.5%	1.1%
COc1ccccc1NC(=O)c1sc2nc(-c3ccco3)ccc2c1N	i	-9.6%	-6.1%	-0.4%	7.3%	-1.5%
N#CC1=C(N)C(C#N)(C#N)C(c2ccc[nH]2)C2CCCC=C12 (stereo not drawn)	i	?	-3.7%	-6.6%	149.3%	-27.4%
CC1CCC(C(C)(C)O)CC2=C1CCC2C (stereo not drawn)	.	2.5%	.	.	.	-1.9%
Cc1cccc(NC(=O)Nc2cccc(C#N)c2)n1	i	-18.1%	-0.7%	-2.2%	44.8%	-1.3%
CC1CCC2C(=O)N3C(CCC(C)C3c3ccc(-c4ccco4)cc3)C(=O)N2C1c1ccc(-c2ccco2)cc1 (stereo not drawn)	.	34.9%[11.5 µM]	.	.	.	2.51µM*
COC(=O)c1[nH]c(C)c(/C(O)=C2\C(=O)C(=O)N(CCN(C)C)C2c2ccc(C)o2)c1C (stereo not drawn)	i	?	?	-5.2%	7.3%	-12.7%
N#CC1=C2SCN(Cc3ccccc3)CN2C(=O)CC1c1cccs1 (stereo not drawn)	i	-28.4%	-3.7%[2.3 µM]	-6.4%	-0.4%	?
COc1cccc2c1NC(C(=O)O)C1CC=CC21 (stereo not drawn)	?	-10.8%	-20.8%	25.1µM*	-21.8%	-25.6%
CCOC(=O)CSc1nc(N)c(C#N)c(-c2ccc(OCC)cc2)c1C#N	i	0.0%	-2.5%	-3.7%	132.5%	-10.0%
O=C(Oc1c(CN2CCOCC2)cc(Cl)c2cccnc12)c1ccc(F)cc1	i	-7.4%	12.6µM*	-3.7%	-1.4%	18.1%
COCc1cc(CN2CCCC2)c(O)c2ncccc12	i	-21.2%	3.16µM*	-3.3%	-15.7%	2.51µM*
O=C(c1ccc(N2C(=O)CCC2=O)cc1)N1CCOCC1	i	10.2%	0.6%	-4.7%	-4.7%	-0.2%
CCc1cccc(NC(=O)Nc2cccs2)c1	i	-22.1%	-11.3%	-3.8%	?	12.6µM*
C/C(=C\c1ccco1)C1C(C#N)=C(N)OC2=C1C(=O)CC(C)(C)C2 (stereo not drawn)	i	1.6%	-7.1%	-2.7%	27.5%	-27.6%
COc1ccc2sc(NC(=O)CC(C)C)nc2c1	i	?	2.9%	5.4%	20.1%	3.98µM*
O=C1CCCC2=C1C(c1ccco1)Nc1ccc(C(=O)c3ccccc3)cc1N2 (stereo not drawn)	i	?	?	-16.2%	6.31µM*	2.51µM*
Cn1nc(-c2ccc(OCC(=O)Nc3cccnc3)cc2)c2ccccc2c1=O	i	31.6µM*	-5.4%	-2.3%	5.0%	-2.5%
O=C1c2ccccc2C(=O)c2c(NC3CCCCC3)ccc(Nc3ccc(S(=O)(=O)O)cc3)c21	12.6µM*	?	3.98µM*	-15.2%[11.4 µM]	3.16µM*	-26.8%[11.4 µM]
COc1ccccc1N1CCN(Cc2cc(Br)c(O)c3ncccc23)CC1	i	?	-11.4%[2.3 µM]	-4.3%	-9.8%	8.3%
